# Hits are enriched below; roughly 9% of the tested compounds scored in any of these assays.
# IMPase Li cell – cell-permeable IMPase inhibitors with lithium potentiation; CHO-M1 cells, IP1 TR-FRET (IP-One), carbachol + lithium; Potency, µM (top dose mostly 59.4 µM), for inactives: at the top dose activity, negative = IMPase inhibition, hits mostly inhibitors; 0.35% of 210,000 active; active means well fitted curve in the direction sought with a large enough effect; inconclusive means small, poorly fitted or top-dose-only effect, or another doubt; inactive means no such curve, though single readings can be large; an effect the other way counts as inactive or inconclusive;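 further: IP1 builds up when IMPase is blocked and the TR-FRET signal falls; plate controls were basal vehicle for no effect and high inhibitor control for full effect; nearly all actives have a fitted effect of over 50% in size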
#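 Test compounds were applied to CHO-M1 cells previously cultured for 16–30 h at 2000 per well. A small lithium amount accompanied them; after 30 min at 37C, IP1 was quantified by TR-FRET.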
# ALDH1A1 inh – blocks purified human ALDH1A1 activity; Potency, µM (highest dose often 75.3 µM), without a hit: top-dose activity, negative = inhibition, usual class: inhibitors; 7.3% of 220,000 active; Purified ALDH1A1, NADH fluorescence, propionaldehyde substrate; AID 1030; P00352;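 further: plate controls were no enzyme wells and a reference inhibitor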
# Target sequence (P00352 whole entry, looked up): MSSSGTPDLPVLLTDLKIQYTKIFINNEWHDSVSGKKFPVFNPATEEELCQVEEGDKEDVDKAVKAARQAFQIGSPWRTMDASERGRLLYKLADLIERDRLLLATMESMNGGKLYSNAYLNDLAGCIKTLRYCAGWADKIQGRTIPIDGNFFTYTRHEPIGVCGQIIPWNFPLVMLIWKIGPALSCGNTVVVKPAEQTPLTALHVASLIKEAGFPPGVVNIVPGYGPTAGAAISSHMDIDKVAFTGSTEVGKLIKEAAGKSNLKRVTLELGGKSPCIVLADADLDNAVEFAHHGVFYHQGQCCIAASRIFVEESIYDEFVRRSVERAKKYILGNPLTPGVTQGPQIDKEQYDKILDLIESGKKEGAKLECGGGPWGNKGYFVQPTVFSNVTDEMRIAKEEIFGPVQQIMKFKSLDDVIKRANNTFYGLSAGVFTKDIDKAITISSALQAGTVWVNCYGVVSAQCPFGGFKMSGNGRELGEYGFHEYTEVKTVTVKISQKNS
# Lamin A splicing – changes lamin A minigene splicing in HeLa cells; Potency, µM (highest dose often 46.1 µM), for the others: at the top dose ratio change, negative = inhibition, usual class: inhibitors; 0.01% of 200,000 active; HeLa LMNA splicing GFP/RFP minigene ratio, 48 h; AID 1487; active means well fitted inhibition curve with a large enough effect in the signal ratio, with a control signal flat, not every such curve was filed as active; inconclusive means small, poorly fitted or top-dose-only effect, or effect the other way, or a change in a side signal; the % refers to the signal ratio
#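 S3 HeLa stable clones carrying a lamin A-EGFP splicing minigene plus DsRed2 were seeded at 600 cells/well in Opti-MEM with 2% FBS, pin-dosed and incubated 48 h at 37°C. Acumen cytometry (488 nm) gave the GFP/RFP total-intensity ratio.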
# HPGD block – inhibitors of human 15-hydroxyprostaglandin dehydrogenase (HPGD). P15428. Potency, µM, for inactives: at the top dose activity change, negative = inhibition, actives largely listed as inhibitors. 4.3% of 150,000 active. AID 894. purified HPGD, NADH fluorescence kinetic, PGE2 substrate
#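 NADH formation kinetics: reaction with 30 uM PGE2 and 1 mM NAD+ (final), 20 nM enzyme, Tris-HCl pH 8 with Tween 20, after 15 min compound preincubation at room temperature. Fluorescence change, last versus first of five reads.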
# KinaseGlo FLuc – blocks Kinase-Glo luciferase, a counter-screen artifact. Q27757. Kinase-Glo luciferase, ATP luminescence, 8 min. Potency, µM (series often up to 38.3 µM), for inactives: top-dose activity change, negative = inhibition, actives largely listed as inhibitors. 0.28% of 200,000 active. AID 1379; active means well fitted curve in the direction sought with a large enough effect; inconclusive means small, poorly fitted or top-dose-only effect, or another doubt; inactive means no such curve, though single readings can be large; an effect the other way counts as inactive or inconclusive; further: nearly all actives have a fitted effect of over 60% in size
#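 Substrate mix (final 50 mM imidazole pH 7.2, 50 mM KCl, 7 mM MgCl2, 10 uM ATP, 0.01% Tween 20, 0.05% BSA) plus pin-tool compound, then Kinase-Glo detection mix; 8 min ambient, luminescence read.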
# The depositor's hits bear a star; ? = inconclusive; / = no result shown; [ ] = another dose, or the depositor's remark. Unless noted, the call rests on the fitted dose curve; in most records, active means well fitted inhibition curve with a large enough effect (not every such curve was filed as active); inconclusive means small, poorly fitted or top-dose-only effect, or another doubt; inactive means no such curve, though single readings can be large or run the other way. Unless noted, on the % scale 0 is the no-effect control and ±100 the full control effect; potency means the concentration at half of the fitted maximal effect.
SMILES,IMPase Li cell,ALDH1A1 inh,Lamin A splicing,HPGD block,KinaseGlo FLuc
Cc1ccc(NS(=O)(=O)c2cccc([N+](=O)[O-])c2)nc1,-4%,11µM*,-9%[46 µM],/,-2%
CCN(CC)S(=O)(=O)c1ccc2c(c1)nc(CCC(=O)Nc1ccc3c(c1)OCO3)n2C,0%,7.9µM*,-18%,-1%,-2%
COc1ccc(C(=O)N2CC3(CC(c4cccc([N+](=O)[O-])c4)=NO3)C[C@H]2C(=O)NCC(N)=O)cc1 (stereo not given in full),-1%[38.3 µM],11µM*,8%,?,3%
O=Cc1ccc(N2CCCCC2)cc1,-8%,1.6µM*,9%[46 µM],/,-2%
C=C/C(C)=C/[C@@]1(C)SC(=O)C(C)=C1O,-2%,1%,-20%,-13%,-4%
COc1ccc(-n2c(CN3CCN(Cc4ccccc4)CC3)nc3ccc([N+](=O)[O-])cc3c2=O)c(OC)c1,8%,20µM*,/,/,2%
COc1cccc(-c2csc(NC(C)=O)n2)c1,9%,11µM*,-10%,?,0%
CC(C)(C)c1cnnn1-c1ccc(NC(=O)c2ccc3c(c2)OCO3)cc1,18%,12µM*,-12%,-26%,2%
CC(OC(=O)C1CC1)C(=O)Nc1ccc([N+](=O)[O-])cc1Cl (stereo not given),0%,7%,/,/,-3%
Cc1ccc(NC(=O)CN2C(=O)N/C(=C/c3ccc(C)o3)C2=O)cc1,-7%[38.3 µM],13µM*,-4%,?,4%
O=C1NC(=Nc2ccc(F)cc2)CS1,-4%,?,/,/,-1%
CCN(CC)C(=O)c1cc2sc3ccccc3c2s1,5%[38.3 µM],?,?,7.9µM*,-1%
COc1cccc(/C=N/Nc2ccc(C(=O)O)cc2)c1O,14%,11%,13%[46 µM],/,8.9µM*
CCCCCCCC/C=C/CCCCCCCCOP(=O)([O-])OCC[N+](C)(C)C,10%,-11%,/,-9%,-7%
Cc1ccc2cc(CN(Cc3cccs3)Cc3nnnn3CC3CCCO3)c(=O)[nH]c2c1 (stereo not given),21%[38.3 µM],7.9µM*,-5%,-13%,-2%
CCCCOC(=O)CSc1nc(N)c(C#N)c(-c2ccc(OC)cc2)c1C#N,36%[38.3 µM],?,7%,-28%,-5%
Cc1ccc(CCNC(=O)c2cnc3c(-c4ccc(F)cc4)c(C)nn3c2C)cc1,/,/,-14%[46 µM],/,/
Cc1nc(N2CCOCC2)c2c(C(=O)N3CCN(c4ccccc4F)CC3)c(C)oc2n1,/,/,7%[46 µM],/,/
COC(=O)c1cccc(NC(=O)CCNC(=O)c2ccc([N+](=O)[O-])cc2)c1,5%,13%,7%,-2%,2%
S=c1[nH]nc(COc2ccc(Cl)cc2)n1Cc1ccco1,0%,-10%,10%[46 µM],/,1%
COc1ccc(NC(=O)CN2C(=O)C3(SCC(=O)N3c3ccccc3)c3ccccc32)cc1Cl (stereo not given),/,/,-7%[46 µM],/,/
C[C@H](NC(=O)c1nc[nH]c1C(=O)N[C@@H](Cc1ccccc1)C(=O)OC(C)(C)C)c1ccccc1,3%,18µM*,/,/,/
CC12C(=O)N(Cc3ccco3)C(=O)C1C1c3ccccc3C2c2ccccc21 (stereo not given),44%[38.3 µM],16µM*,-4%,-21%,2%
Cc1cc(NC(=S)N(CCN2CCCCC2)Cc2ccco2)ccc1Cl,20%,7.9µM*,?,/,0%
CCCCCCN(C(=O)CCCCCN1C(=O)NC(c2cccc([N+](=O)[O-])c2)C(C(=O)OCc2ccccc2)=C1C)C(C(=O)NCCCC)c1ccc(OCC(=O)OC)c(C(=O)OC)c1 (stereo not given),-3%,-3%,/,-13%,2%
SMILES,IMPase Li cell,ALDH1A1 inh,Lamin A splicing,HPGD block,KinaseGlo FLuc
CNc1oc(Cc2ccccc2)nc1S(=O)(=O)c1ccccc1,18%[38.3 µM],25µM*,-1%,-3%,2%
CC/C(=N\Nc1ccccc1[N+](=O)[O-])c1ccc(O)cc1,11%,-6%,?,/,-6%
CN(C(=O)Nc1ccc(Cl)cc1Cl)[C@H]1c2cc(Br)ccc2OC[C@H]1CO,11%[38.3 µM],?,-1%,-20%,0%
CCOC(=O)C1(CCCc2ccccc2)CCN(C(=O)CCc2cnn(C)c2)CC1,12%,?,5%[46 µM],/,1%
Cc1ccc(N(NC(=O)C(O)(c2ccccc2)c2ccccc2)C(=O)CCl)cc1,10%,?,7%,11µM*,0%
COc1ccc(C)cc1NC(=O)CN1C(=O)COc2ccc(S(=O)(=O)NC3CCCC3)cc21,/,/,-1%[46 µM],/,/
Cc1snc2sc(C(=O)c3ccc(Br)cc3)c(N)c12,22%[38.3 µM],6%,9%,-11%,-1%
Cc1ccc(NC(=O)COC(=O)CCc2ccc(S(=O)(=O)N3CCOCC3)cc2)c(C)c1,7%,12%,/,/,-1%
CN(C)Cc1ccccc1-c1nc(NCc2cccs2)c2ccccc2n1,5%,2%,?,/,/
CC(C)=NNc1nc(-c2ccccc2)cs1,-16%,-2%,?,-22%,-11%
COc1ccc(Cn2c(CNC(=O)Cc3cccc([N+](=O)[O-])c3)nc3cccnc32)cc1,/,/,0%[46 µM],/,/
CCN(C(=O)COC(=O)C1CCN(S(=O)(=O)c2cccs2)CC1)c1ccccc1,4%,-3%,/,/,0%
O=C(Nc1cc(S(=O)(=O)Nc2ccc(Cl)cc2)ccc1O)c1ccc(S(=O)(=O)N2CCCCCC2)cc1,18%,3.2µM*,/,/,-2%
CC(Sc1nc(-c2ccccc2)cc(C(F)(F)F)n1)C(=O)N1CCCCC1 (stereo not given),6%[38.3 µM],-10%,6%,7.1µM*,-2%
CCS(=O)(=O)N1N=C(c2cccc(NS(C)(=O)=O)c2)CC1c1ccc(C)cc1 (stereo not given),5%,20µM*,?,/,-4%
Cn1ccnc1C1CCCCN1C(=O)c1cc(COc2ccc(F)cc2Cl)on1 (stereo not given),26%,3%,?,/,1%
N#Cc1c(Nc2ccccc2)sc(C(=O)c2ccccc2)c1N,12%,13µM*,-8%,-29%,5%
O=C(/C=C/c1ccco1)N1CCCC(c2ccccc2)C1 (stereo not given),3%,10µM*,?,/,0%
CC(NC(=O)c1ccccc1NC(=O)c1ccncc1)c1ccccc1 (stereo not given),1%,28µM*,/,/,2%
CC(C(=O)Nc1ccccc1-c1ccccc1)N1CCCCC1 (stereo not given),23%[38.3 µM],20µM*,12%,-17%,5%
Cc1cc(C)c(NC(=O)CCn2nnc3ccccc32)c(C)c1,0%,4%,?,/,0%
O=C(Nc1ccccc1)c1ccc(S(=O)(=O)N2CCCCC2)cc1,8%,-2%,?,-13%,2%
COc1ccc(S(=O)(=O)NCC(c2cccnc2)N2CCN(c3ccccc3OC)CC2)cc1C (stereo not given),-3%[38.3 µM],?,-3%,-9%,-2%
COCCn1c(=O)c(C)nc2cnc(Nc3ccccc3)nc21,8%,11%,-6%,/,/
Cc1ccc(CN(C)C(=O)c2ccccc2Oc2ccccc2)o1,4%[38.3 µM],10µM*,12%,22µM*,0%
CCOC(=O)C1(C)C=C(Nc2ccc(OC)cc2)C(=O)N1c1ccc(OC)cc1 (stereo not given),-2%,2.8µM*,-11%,?,-1%
CC(C)c1nn2c(=O)cc(COC(=O)c3ccccc3NC(=O)c3cccc(Cl)c3)nc2s1,/,/,-3%[46 µM],/,/
COc1ccccc1N1CCN(C(=O)c2ccccc2Oc2ccccc2)CC1,5%[38.3 µM],0.56µM*,-3%,-18%,2%
C=CCNC(=O)c1cc(Cl)ccc1Cl,-23%[38.3 µM],0%,2%,20µM*,-6%
CN(C(=O)COc1cc(=O)n(C)c2ccccc12)c1ccc(Cl)cc1,7%[38.3 µM],?,-7%,-9%,3%

# Screening data from PubChem BioAssay.
